# Data published in PubChem BioAssay AID488 (PCMD, 2006).
# About 40 (0.06%) of roughly 62,000 compounds were called active. Rule as the data show it: active = inhibition above about 22% (passing the limit was not always enough); inconclusive = no clear call, values can overlap the other calls. The entries come from a sample that favours actives as a whole.
# Target: Cathepsin B (Homo sapiens) (UniProt P07858)
# Experiment: human cathepsin B blockade, pooled library – biochemical, compound mixtures, AMC fluorescence, primary screen (AID 488);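 also: 0% = enzyme without compound and 100% = no enzyme blank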
# Settings: Purified cathepsin B, AMC dipeptide fluorescence, stronger effect = higher value,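 ten-compound pools at 5 µM per compound and 50 µM total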
row,SMILES,inhibition
1,CCCC(=O)C1=C(N(C)c2ccccc2)CC(C)(C)C(C(=O)OC)C1=O (stereo unspecified),6.7% (inactive)
2,O=C(CSc1nnc(-c2ccco2)n1Cc1ccccc1)NC(=O)NCc1ccco1,-0.985% (inactive)
3,Cc1ccc(C)c(S(=O)(=O)n2cnc3ccccc32)c1,-4.15% (inactive)
4,O=C(/C=N/O)Nc1ccccc1,3.15% (inactive)
5,CN(C)/C=C/c1c(C#N)c(=O)ncn1Cc1ccccc1,4.44% (inactive)
6,COc1ccc(C(=O)Nc2ccc3c(c2)OCO3)cc1OC,1.18% (inactive)
7,O=c1[nH]nc(CSCc2ccccc2Cl)[nH]1,4.72% (inactive)
8,CN(CCCC(=O)Nc1nccs1)S(=O)(=O)c1ccc(Cl)cc1,3.83% (inactive)
9,O=C1c2oc3ccc(Br)cc3c(=O)c2C(c2cccc(F)c2)N1CCO (stereo unspecified),-5.69% (inactive)
10,CC(=O)Nc1cc(C(=O)O)ccc1S(=O)(=O)c1ccc(Cl)cc1,-0.3% (inactive)
11,Cn1c(SCC(=O)N2CCOCC2)nnc1-c1ccc(NC(=O)c2ccccc2F)cc1,-2.64% (inactive)
12,CCCn1c(SCC(=O)N2CCc3ccccc32)nnc1-c1ccncc1,5.11% (inactive)
13,COc1ccc(NC(=O)Nc2cccc3cccnc23)cc1,3.29% (inactive)
14,COc1ccc(OC)c(C(=O)CSc2nnc(-c3cccs3)o2)c1,-2.44% (inactive)
15,COC(=O)[C@H](CCSC)NC(=O)Nc1ccc(OC)cc1,1.64% (inactive)
16,CC1Oc2ccccc2N(Cc2cccnc2)C1=O (stereo unspecified),4.41% (inactive)
17,Nc1nonc1-c1nc2ccccc2n1CCC(=O)O,23.8% (inactive)
18,O=c1cc(CO)oc(CN2CCC(Cc3ccccc3)CC2)c1O,-2.05% (inactive)
19,COc1ccc(C(C)=O)cc1COC(=O)Cn1cnc2ccccc2c1=O,-0.265% (inactive)
20,CCC1Oc2ccc(Cl)cc2N(CC(=O)O)C1=O (stereo unspecified),4.82% (inactive)
21,CCOC(=O)N1CCC(C(N)=O)CC1,7.54% (inactive)
22,CCC(C)Sc1nc(C)nc2c1c(=O)n(C)c(=O)n2C (stereo unspecified),2.91% (inactive)
23,CCCCn1c(CN2CCN(CCO)CC2)nc2ccccc21,2.92% (inactive)
24,CCn1c(=O)cc(SCC(=O)NCc2ccc3c(c2)OCO3)c2ccccc21,1.53% (inactive)

row,SMILES,inhibition
1,CCN(CC)S(=O)(=O)c1ccc2nc(COC(=O)c3n[nH]c4ccccc34)[nH]c2c1,3.42% (inactive)
2,COc1cc2c(cc1NC(=O)CN1CCN(S(=O)(=O)c3ccc(F)cc3)CC1)oc1ccccc12,2.98% (inactive)
3,Cc1ccc2nc(NCCCNC(=O)c3cnccn3)c(C#N)cc2c1,1.1% (inactive)
4,CCOC(=O)c1cc2occc2n1CC(=O)N1CCN(C(=O)c2ccco2)CC1,0.785% (inactive)
5,Cc1ccc(C(=O)NCC(=O)O)cc1S(=O)(=O)N1CCCCC1,1.96% (inactive)
6,COc1ccc(CCN2CNc3c(c(=O)n(C)c(=O)n3C)C2)cc1OC,0.085% (inactive)
7,COc1ccccc1C(=O)C(O)c1ccccc1OC (stereo unspecified),1.43% (inactive)
8,O=C(NC(c1ccccc1)c1ccccc1)N1CCN(CCO)CC1,3.62% (inactive)
9,CCOC(=O)C1=C(C)N=c2s/c(=C\C(=O)OC)c(=O)n2C1c1ccc(OC)cc1 (stereo unspecified),4.36% (inactive)
10,Cc1ccc2cc3cc(C(=O)N4CCCCCC4)oc3nc2c1,3.89% (inactive)
11,CCOc1ccc(NC(=O)CCS(=O)(=O)c2cccc3nsnc23)cc1,1.87% (inactive)
12,CCOc1ccc2[nH]c(=O)c(CN(Cc3nnnn3Cc3ccccc3)CC3CCCO3)cc2c1 (stereo unspecified),3.02% (inactive)
13,Cn1c(=O)c2c(n(Cc3ccccc3)c1=O)NC(=O)C2CC(=O)N1CCc2ccccc2C1 (stereo unspecified),0.76% (inactive)
14,O=C(NCc1ccco1)c1cc(-c2cccnc2)nc2ccc(Cl)cc12,-4.83% (inactive)
15,O=C(O)CCN1C(=O)CC2(CCCCC2)C1=O,-0.755% (inactive)
16,Cc1cc(Nc2ccc(Br)cc2F)n2ncnc2n1,-2.18% (inactive)
17,CC1CCCN(Cc2nc3c(c(=O)n(C)c(=O)n3C)n2Cc2cccc3ccccc23)C1 (stereo unspecified),1.14% (inactive)
18,O=C(NCc1ccccn1)c1c(O)c2c([nH]c1=O)CCCC2,4.33% (inactive)
19,CC(C)c1ccc(NS(=O)(=O)c2cn(C)c(=O)n(C)c2=O)cc1,3.38% (inactive)
20,COCCCN(C(=O)Cn1ncc2c(=O)oc3ccc(C)cc3c21)C(C)c1ccncc1 (stereo unspecified),1.95% (inactive)
21,C=CCN(c1ccc(C(N)=O)cc1)S(C)(=O)=O,1.82% (inactive)
22,Cc1ccc(-c2noc(-c3ccccc3C(=O)NCC3CCCO3)n2)cc1 (stereo unspecified),-4.67% (inactive)
23,Cn1cccc1Cc1nnc(SCC(=O)NCCc2ccccc2)n1-c1ccc(F)cc1,4.42% (inactive)
24,O=C(OCc1ccccc1F)c1ccc2c(c1)OCCO2,8.22% (inactive)

row,SMILES,inhibition
1,COc1ccc(OCCCC(=O)Nc2nnc(C3CCCO3)s2)cc1 (stereo unspecified),-2.29% (inactive)
2,O=C(CN1C(=O)NC2(CCCCC2)C1=O)NCCC1=CCCCC1,4.21% (inactive)
3,Cn1c(=O)cc(SCC(=O)N2CCN(C(=O)c3ccco3)CC2)c2ccccc21,2.19% (inactive)
4,O=C(c1ccc(=O)[nH]c1)N(Cc1ccco1)C1(C(=O)NC2CCCCC2)CCCCC1,2.12% (inactive)
5,O=c1c2c(nc3n1CCCCC3)sc1c(O)cccc12,5.69% (inactive)
6,Cc1ccc(C(=O)Nc2ccc3c(c2)OCO3)cc1S(=O)(=O)N1CCCCC1,62.7% (active)
7,O=C(Cn1c(-c2cncs2)nc2ccccc21)NC1CCCC1,1.92% (inactive)
8,O=C(Cn1cnc2c(cnn2-c2ccccc2)c1=O)NCc1ccccc1,-0.45% (inactive)
9,Cc1ccc(C(C(=O)NC2CCCC2)N(Cc2ccco2)C(=O)CCC(=O)Nc2ccccn2)cc1 (stereo unspecified),3.21% (inactive)
10,COC(=O)c1c(NC(=O)CCN2CCOCC2)sc2c1CCCC2,3.41% (inactive)
11,COC(=O)c1cc(OC)c(OC)cc1NC(=O)C1CCCO1 (stereo unspecified),-0.18% (inactive)
12,Cc1ccccc1-c1nc(CS(=O)(=O)CC(=O)N2CCc3ccccc3C2)c(C)o1,4.15% (inactive)
13,CC(=O)c1c(C)[nH]c(C(=O)NCCCN2CCCC2)c1C,3.25% (inactive)
14,Cc1ccc(S(=O)(=O)N(C)CC(=O)N2CCc3ccccc32)cc1,-2.02% (inactive)
15,O=C(CCS(=O)(=O)c1cccc2nonc12)NCCc1ccccc1Cl,4.8% (inactive)
16,CCC(=O)N1CCc2cc(S(=O)(=O)NC(C(=O)N3CCc4ccccc4C3)C(C)C)ccc21 (stereo unspecified),15.3% (inactive)
17,Cc1ccc(N2CCN(S(=O)(=O)c3ccc(F)cc3)CC2)c(C)c1,-2.33% (inactive)
18,COC(=O)Cn1c(=NC(=O)CSCC(=O)Nc2cc(C)on2)sc2ccccc21,-5.38% (inactive)
19,CCCCNC(=O)c1ccccc1NC(=O)c1ccccc1N(C)S(C)(=O)=O,7.15% (inactive)
20,Cc1ccc(S(=O)(=O)N2CCN(C(=O)CCC(=O)NC3CCCc4ccccc43)CC2)cc1 (stereo unspecified),1.64% (inactive)
21,Cc1nc2cc(S(=O)(=O)C(F)(F)F)ccc2s1,1.09% (inactive)
22,Cc1ccc(Cn2nnc3c(=O)n(CC(=O)N4CCCCC4)cnc32)cc1,-4.83% (inactive)
23,COC(=O)Nc1ncc(CN2C(=O)c3ccccc3C2=O)s1,-2.69% (inactive)
24,CCc1ccc(-c2nnn(Cc3nc4ccccc4s3)n2)cc1,4.33% (inactive)

row,SMILES,inhibition
1,CC(C)(C)Nc1c(N)c(=O)oc2ccccc12,1.79% (inactive)
2,Cc1ccc(C(=O)CSc2nnc(Cn3nnc4ccccc43)n2C)cc1,-0.39% (inactive)
3,O=C(CN1CCOCC1)Nc1c2c(nc3c1CCC3)CCC2,0.235% (inactive)
4,COC(C)(C)[C@]12CC(O)(C(C)C)ON1[C@H]1CCCCC1N2O (stereo partly specified),-3.22% (inactive)
5,Cc1ccc(C2c3c(oc4ccc(C)cc4c3=O)C(=O)N2CCCN2CCOCC2)cc1 (stereo unspecified),3.25% (inactive)
6,O=C(NCCN1CCOCC1)c1ccc2c(c1)ncn2C1CCCC1,2.62% (inactive)
7,O=C(COc1ccc(F)cc1)N(CC1=CCS(=O)(=O)C1)c1ccccc1,-3.79% (inactive)
8,COc1ccc(-c2nc(CS(=O)CC(=O)N3CCc4ccccc4C3)c(C)o2)cc1 (stereo unspecified),4.29% (inactive)
9,O=C(Cn1cc(C(=O)c2cccs2)c2ccccc21)NCc1cccs1,-1.35% (inactive)
10,Cc1cc(/C=N/n2cnnc2)c(C)n1-c1ccc2ncccc2c1,0.4% (inactive)
11,CCOc1ccc(N=C2SC(C(=O)O)CC(=O)N2C)cc1 (stereo unspecified),-1.85% (inactive)
12,c1ccc2c(c1)OCC(c1nn3cnnc3s1)O2 (stereo unspecified),-2.62% (inactive)
13,C=CCn1c(=N)n(CC(O)COc2ccc(OC)cc2)c2ccccc21 (stereo unspecified),4.16% (inactive)
14,COCC(=O)Nc1nnc(COc2ccccc2)s1,-8.97% (inactive)
15,Oc1ccc(-c2csc(Nc3cccnc3)n2)cc1,2.75% (inactive)
16,CCn1c(COc2cccc(OC)c2)nnc1SCC(=O)N1CCOCC1,2.62% (inactive)
17,CCCC(=O)N1c2ccccc2NC2=C(C(=O)CCC2)C1c1ccc(F)cc1 (stereo unspecified),4.79% (inactive)
18,Cc1cccc(NC(=O)C2CCN(S(=O)(=O)c3cccc4cccnc34)CC2)c1,4.24% (inactive)
19,COc1ccc(C)c(Cn2c(-c3nonc3N)nc3ccccc32)c1,19.5% (inactive)
20,CCOc1cc(-c2nc3cc(C)ccn3c2NCC2CCCO2)ccc1O (stereo unspecified),-4.66% (inactive)
21,Cc1cc(Cl)c(S(=O)(=O)NCc2cccnc2)cc1OCC(N)=O,7.41% (inactive)
22,COc1ccc(NS(=O)(=O)c2ccc(NC(C)=O)cc2)cc1OC,2.73% (inactive)
23,Cc1ccc2cccc(S(=O)(=O)N3CCN(c4ccccc4F)CC3)c2n1,2.15% (inactive)
24,COc1ccc(S(=O)(=O)N2CCCCC2)cc1Br,2.55% (inactive)
